Measured values reported in PubChem BioAssay (NCI).
This is part of a sample that, as a whole, favours compounds with a hit. Of some 83,000 tested, about 20% had one in any assay.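 A percent growth of 40 corresponds to 60% growth inhibition; 0 means no net growth; -100 means all cells died. Active threshold: below 10.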 A number with no mark means an inactive call. Activity calls are given as the source filed them.

Each compound was assayed on A549/ATCC NSCLC (assay: NCI-60 one-dose screen, 48 h (100 = growth as untreated, 0 = no growth, -100 = all killed)). Details: 10 µM unless noted.
Procedure: Growth inhibition of the A549/ATCC human Non-Small Cell Lung tumor cell line is measured as a screen for anti-cancer activity. Cells are grown in 96 well plates and exposed to the test compound for 48 hours. Compounds are tested at a single concentration, which is 10^-5 M for most compounds. The reported endpoint is percent growth (GI% or GIPRCNT), where numbers from 0 - 100% represent growth inhibition, and numbers from -100% - 0 represent cell death. For example, a value of 40 represents 60% growth inhibition. A value of 0 means no net growth occurred over the course of the experiment. A value of -40 indicates 40% of cells at the beginning of the experiment died by the end of the experiment. A value of -100 means all cells are dead at the end of the experiment.
NCI-60 Human Tumor Cell Lines Screen was performed using the standard one-dose NCI protocol, which is described in more detail at https://dtp.cancer.gov/discovery_development/nci-60/default.htm.
Compounds with GIPRCNT values below 10 were considered active. Activity score was based on GIPRCNT using the following formula: […]
Score is 0 for GIPRCNT values of 100 or above, 50 for GIPRCNT values of 0, and 100 for GIPRCNT values of -100.

First: O=C1CSC(c2ccccc2Cl)N1c1nnc(Cn2cnnc2)o1 (stereo not given)
Second: Clc1ccc(-c2nnc(-c3ccco3)o2)cc1
The growth of the first is lower: 58% for the first, 96.8% for the second.

First: O=C1Nc2ccccc2/C1=N/N=C/c1ccsc1
Second: O=c1oc2ccc(Cl)cc2cc1-c1cs/c(=N/N=C\c2ccc(Cl)cc2)n1/N=C/c1ccc(Cl)cc1
The growth of the first is higher: 107% for the first, 89.3% for the second.

Compared with `COc1cc(/C=C/C(=O)c2ccc(Nc3nc(Nc4ccccc4)nc(Nc4ccc(Cl)cc4)n3)cc2)cc(OC)c1OC`, `COc1ccc(-c2cc(-c3ccc(Nc4nc(Nc5ccccc5)nc(Nc5ccc(Cl)cc5)n4)cc3)nc(N)c2C#N)cc1` is lower in growth: 84.5% for the first, 38.2% for the second.

Compared with `CN(C)c1ccc(/C=C/c2c(F)cccc2F)cc1`, `Nc1nc(N)c(-c2ccc(Cl)cc2)c(/C=C/c2ccc([N+](=O)[O-])cc2)n1` is lower in growth: 82.6% for the first, 47.9% for the second.

Going from `Nc1c(-c2nc3ccc(Br)cc3c(=O)[nH]2)nnn1-c1ccccc1` to `c1ccc2[nH]c(SSc3nc4ncncc4[nH]3)nc2c1`, the growth rises from 74.8% to 80%.

Compared with `CCCNCC(=O)Nc1ccc(C(=O)OC(C)(C)CC)cc1`, `Cc1ccccc1NC(=O)CN(C)C` is lower in growth: 97.1% for the first, 95.7% for the second.

Going from `NC(=O)CC1(O)C=C(Br)C(=O)C(Br)=C1` to `OC(CBr)c1ccnc2ccccc12` (stereo not given), the growth falls from 112% to 96.3%.

Going from `CCN(CC)S(=O)(=O)c1ccc(O)c(NC(=O)c2[nH]c(C)c(C(C)=O)c2CCc2ccc(Cl)cc2)c1` to `CCc1c(C(=O)N[C@@H]2c3cc(Cl)ccc3CC[C@@H]2O)[nH]c(C)c1C(C)=O`, the growth rises from 37.2% to 62%.

First: Cc1cc(Cl)nc(N(CCCNc2ccnc3cc(Cl)ccc23)Cc2ccccn2)n1
Second: Cc1cc(N(CCCNc2ccnc3cc(Cl)ccc23)Cc2ccccn2)nc(N2CCOCC2)n1
The growth of the first is lower: 56.1% for the first, 86.4% for the second.

Going from `CS(=O)(=O)c1ccc(-c2[nH]c3ccc(F)cc3c2/C=N/NC(N)=S)cc1` to `Cc1ccc(S(=O)(=O)N(CC[C@@H]2C[C@H]2c2cc3ccccc3o2)C(=O)NC2CCCCC2)cc1`, the growth rises from 18.4% to 101%.

Compared with `Cc1ccc(/C=C(\C#N)n2nnc3cc(Cl)c(Cl)cc32)cc1`, `CNC(=O)c1cc(Oc2ccc3nc(Nc4cc(Cl)cc(Cl)c4)ccc3c2)ccn1` is higher in growth: 38.8% for the first, 49.3% for the second.

Going from `OCCCCc1nccc2c1[nH]c1ccccc12` to `CC[C@@H](C[C@H](CCO)c1ccccc1)c1cc2ccccc2o1`, the growth rises from 72.6% to 84.3%.

First: C=C1C(=O)O[C@H]2[C@H]1CC/C(COC(=O)/C=C/C(=O)NCc1ccc(Cn3c(=O)sn(-c4ccccc4)c3=O)cc1)=C\CC[C@@]1(C)O[C@@H]21
Second: O=C(NCc1cn(Cc2cccc(Oc3ccccc3)c2)nn1)c1cccnc1NCc1ccc(Cl)cc1
The growth of the first is higher: 80.2% for the first, 22.5% for the second.

Going from `O=C(/C=C/C12c3ccccc3C(c3ccccc31)C1C(=O)N(c3ccccc3)C(=O)C12)c1ccc(Cl)cc1` (stereo not given) to `CN(CCC(=O)/C(=C\c1ccccc1)c1ccc(Cl)cc1)Cc1ccccc1`, the growth rises from 25.1% to 85.9%.

Going from `COc1cccc(-c2nc3sccn3c2-c2ccnc(NCCNS(=O)(=O)c3c(Cl)cccc3Cl)c2)c1` to `CN(C)CN1CCN(c2ccc3nc(-c4ccc5nc(-c6ccc(C(F)(F)F)cc6)[nH]c5c4)[nH]c3c2)CC1`, the growth rises from 47.1% to 83.8%.

For `N#Cc1c(-c2ccccc2)nc(SCC2CO2)nc1N1CCOCC1` (stereo not given), the growth was 83.8%.

With `N=C(N)c1ccc(-c2ccc(-c3ccc(Cl)cc3Cl)o2)nc1` the growth was 6.38% (active).
In the case of `CCN(CC)CC(O)CNc1c2ccc(Cl)cc2nc2ccc(OC)cc12` (stereo not given), the growth was -72.9% (active).
In the case of `CCOc1ccc2nc(-c3cccc(OCC(=O)NC(C)C)c3)nc(Nc3ccc(-c4cn[nH]c4)cc3)c2c1`, the growth was -34.9% (active).
With `Oc1[nH]c2ccccc2c1/C=c1/cc2c(c(-c3ccc(F)cc3)n1)=Nc1ccccc1-2` the growth was -33.7% (active).
In the case of `O=C(/C=C/C12c3ccccc3C(c3ccccc31)C1C(=O)N(c3ccc(Cl)cc3)C(=O)C12)c1ccccn1` (stereo not given), the growth was 5.63% (active).
In the case of `CCNCCNc1cc(-c2ccc(C#N)cc2)c(C#N)c2nc3ccccc3n12`, the growth was 2.81% (active).
For `C=C(C)[C@@H]1CC[C@]2(CNCCO)CC[C@]3(C)[C@H](CC[C@@H]4[C@@]5(C)CCC(N)[C@@](C)(CO)[C@@H]5CC[C@]43C)[C@@H]12` (stereo not given in full), the growth was -33.5% (active).
In the case of `COc1ccc(OC)c(Nc2nc3nonc3nc2Nc2cccc(Br)c2)c1`, the growth was 9.15% (active).
In the case of `C=CC(=O)Nc1cccc(C)c1Nc1cc(-c2cccnc2Cc2c(C)c(OC)cc(OC)c2C)ncn1`, the growth was 8.38% (active).
